Among the data in ChEMBL document CHEMBL4513216, “Probing the Open Global Health Chemical Diversity Library for Multistage-Active Starting Points for Next-Generation Antimalarials” (ACS Infect Dis, 2020) are INHIBITION values, retold here.

Each structure is given as a SMILES string. Screen size: about 68,000 compounds; about 2,700 (4%) showed an effect of 50% or more. This excerpt belongs to a sample that is enriched for strong results.

For this test, the system named is Plasmodium berghei. Kind of test: Screen against P. berghei liver stage (PbLuc), transformed with Luciferase, at 2uM. Format: functional, HepG2. The conditions noted are these: tested at 2 uM.
On to `N#Cc1nc(COc2ccc3c(c2)OCO3)oc1NC1CCCCC1`, for which the INHIBITION was determined as 66.74%.

For `CN(Cc1ccc(Cl)s1)C(=O)c1ccccc1OCC(N)=O`, the INHIBITION came out at 54.75%.

As for `Cc1cc(C(F)(F)F)nc(N2CCN(Cc3nccn3C)CC2)n1`, the INHIBITION is recorded as 10.91%.

Regarding `O=C(Nc1cc(-c2ccccc2)on1)N1CC[C@H](O)C1`, the INHIBITION is reported as -9.71%.

In the case of `Cc1cccc(COc2ccc(C(C)NC(=O)CNC(N)=O)cc2)c1` (configuration not stated), the INHIBITION stood at 32.26%.

For the compound `Cc1cc(CNCC2CNc3ccnn3C2)no1` (configuration not stated), the INHIBITION is on record as -10%.

On to `Cc1noc(-c2ccc(Oc3cccc(CN4CCCC4)c3F)nc2)n1`, for which the INHIBITION is recorded as -9.95%.

Take `O=C1CC2(CCSC2)C(=O)N1Cc1coc(-c2ccc(F)cc2)n1` (configuration not stated): the INHIBITION was -12.34%.

For `O=C1CC(NS(=O)(=O)c2ccc(Cl)cc2)CN1` (configuration not stated), the INHIBITION amounted to 87.53%.

For `COc1ccccc1CN(CC1CCCO1)C(=O)c1scnc1C` (configuration not stated), the INHIBITION worked out at 21.54%.

Turning to `Cc1cn[nH]c1C1COCCN1C(=O)c1ccc2[nH]nnc2c1` (configuration not stated), the INHIBITION is listed as 37.33%.

For the compound `Cc1c[nH]c(C2CCCN(Cc3ccccc3C(=O)O)C2)n1` (configuration not stated), the INHIBITION worked out at -2.35%.

On to `CCCNC(c1cccnc1)c1ccc(F)c(C)c1` (configuration not stated), for which the INHIBITION is given as 62.36%.

In the case of `CCn1c(C)cc(C(=O)NCc2cccc(NS(C)(=O)=O)c2)c1C`, the INHIBITION is -6.29%.

`CCc1ccc(C(=O)NCCNc2ncccn2)cc1`: the INHIBITION is listed as 56.02%.

Regarding `CC(C)C(=O)N1CCCC1C(=O)Nc1cc(C(F)(F)F)ccc1F` (configuration not stated), the INHIBITION is recorded as 13.92%.

In the case of `Cn1ccnc1-c1ccc(NCc2cn3c(n2)SCC3)nn1`, the INHIBITION is recorded as -75.92%.

For `CCN(CC)C(=O)N1CCN(Cc2cnc(C)nc2)[C@H]2CS(=O)(=O)C[C@H]21`, the INHIBITION is on record as 29.51%.

As to `CCC(=O)N1CCCC(Cn2cc(-c3ccc(F)cc3)nn2)C1` (configuration not stated), the INHIBITION was -27.82%.

Regarding `O=C(Nc1c(N2CCCC2)cccc1N1CCCC1)c1cnccn1`, the INHIBITION came to 19.33%.

On to `CCc1cnc(N2CCCOC(CN3CCCC3)C2)nc1` (configuration not stated), for which the INHIBITION is given as -30.18%.

Turning to `O=C(NCCCc1cccs1)N1CCCCC1CCO` (configuration not stated), the INHIBITION is 39.97%.

As for `CCN1CCOC(CNCc2cccc(OCc3ccccn3)c2)C1` (configuration not stated), the INHIBITION is given as 3.06%.

For `Cc1cccc(C2(O)CCN(Cc3ccccc3N3CCCC3)CC2)c1`, the INHIBITION is 4.06%.

With `OCC1CCCN1c1cc(NCc2cc3ccccc3o2)ncn1` (configuration not stated), the INHIBITION was determined as -15.36%.

On to `CC(=O)N1CCC(c2nccnc2-c2ccc(C(=O)O)cc2)CC1`, for which the INHIBITION was 51.57%.

As for `Cc1cc(C)cc(C(=O)Nc2cccc(CN3CCCC3C(N)=O)c2)c1` (configuration not stated), the INHIBITION is 57.01%.

Regarding `Cc1noc(C)c1CN1CC[C@@H]2O[C@@H](COCC(C)C)CC[C@@H]21`, the INHIBITION was 13.87%.

`CCc1c(NCc2cccnc2)cnn1CC(C)C`: the INHIBITION is recorded as -16.94%.

Consider `O=S(=O)(NCCCn1cncn1)c1ccc2c(c1)CCO2`, for which the INHIBITION was -9.13%.

Consider `CC(=O)N[C@@H]1CN(Cc2ccccc2C#N)C[C@H]1c1ccc(C)cc1`, for which the INHIBITION came out at 28.19%.

For the compound `COc1ccc(NC(=O)NCC(O)c2ccc(F)cc2F)c(OC)c1` (configuration not stated), the INHIBITION is 47.72%.

Take `Cn1cc(-c2csc(N3CCOCC3)n2)cn1`: the INHIBITION amounted to 13.35%.

For the compound `Cc1noc(C(C)C)c1C(=O)NCCC(=O)N1CCCCC1`, the INHIBITION stood at 11.57%.

As to `Cn1cc(CN(CC2(O)CCNC2)C2CCCCC2)cn1` (configuration not stated), the INHIBITION came to 60.64%.

Regarding `Cc1noc(C)c1-c1cncc(C2CCCN2Cc2c[nH]cn2)n1` (configuration not stated), the INHIBITION turned out to be 28.23%.

Turning to `COc1ccc(C)cc1CC(=O)NS(=O)(=O)c1ccc(C(N)=O)cc1`, the INHIBITION came to 43.75%.

In the case of `O=C(NCCO)C1(Cc2ccccc2-c2ccncc2)CCOCC1`, the INHIBITION is reported as 26.14%.

As for `CCOc1ccc2ccccc2c1CNCC1CCNCC1`, the INHIBITION was -14.75%.

Take `N#Cc1ccc(N2CCCN(CCCn3cncn3)CC2)cc1`: the INHIBITION stood at -27.36%.

Consider `Cc1cc(NCCC(=O)NC(C)C)nc(-c2ccncc2)n1`, for which the INHIBITION is given as -1.96%.

As for `CN(CCc1ccccn1)c1cc(N2CCCCC2)ncn1`, the INHIBITION is listed as 26.74%.

For `O=S(=O)(c1ccc(Cl)s1)N1CCCn2ncnc21`, the INHIBITION came out at -49.84%.

With `COCCN1CCC(c2nc3cc(C)ccc3[nH]2)CC1`, the INHIBITION was 8.33%.

Regarding `O=C(CCC(=O)N1CCCC1c1ccsc1)N1CCOCC1` (configuration not stated), the INHIBITION is -26.92%.

On to `CCCc1n[nH]c(C2CN(C(=O)c3ccc[nH]3)CCO2)n1` (configuration not stated), for which the INHIBITION amounted to -70.51%.

Consider `O=C(Cc1ccc(F)cc1)N1CCn2cc(Cn3cncn3)nc2C1`, for which the INHIBITION is given as 37.2%.

Turning to `COCc1nn(CC2CC2)c2c1CN(Cc1cccs1)CC2`, the INHIBITION worked out at 51.26%.

In the case of `Fc1cnc(N2CCCC3(CCN(Cc4cccs4)C3)C2)nc1` (configuration not stated), the INHIBITION is recorded as 31.25%.

On to `CCN(CC)C1COc2c(cc(Br)c(C)c2Br)C1=O` (configuration not stated), for which the INHIBITION turned out to be 58.18%.

With `CCCC(NC(=O)c1cncc(C)c1)c1nnn[nH]1` (configuration not stated), the INHIBITION is -10.41%.

Consider `Cc1nn(C)cc1CNCc1ccc(N(C)C)cc1`, for which the INHIBITION is reported as 8.09%.
